# Reference: PubChem BioAssay (NCATS)
# Results filed as inconclusive are left out. Where a call stands in place of a potency, no number is given. Calls of active or inactive are those of the source. Calls come from the whole dose curve; as a rule, active = well fitted cell-killing curve with a large enough effect; inconclusive = small, poorly fitted or top-dose-only effect, or effect the other way; inactive = no such curve, though single readings can be large or run the other way.
# Experiment: Viability qHTS for spleen associated tyrosine kinase inhibitor (SYKi) naive MV4-11 cells (AID 1963823); note: nearly all actives have a fitted effect of over 40% in size
# Conditions: MV4-11 AML viability, CellTiter-Glo luminescence, 72 h; series mostly up to 45 µM
# Procedure, shortened: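 Compounds were dispensed acoustically onto plates, MV4-11 cells (SYKi-naive) added at 500 per well, and plates incubated 72 hr at 37 C. CellTiter-Glo was added and luminescence measured after 10 min.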
# Potency is the fitted concentration of half-maximal effect.
Compound,Potency,viability (% of control)
CC(=O)O[C@@]1(C)C[C@@H](O)[C@]2(O)C=CO[C@@H](O[C@@H]3O[C@H](CO)[C@@H](O)[C@H](O)[C@H]3O)[C@@H]21,inactive,
NC(=O)c1ncn(C2O[C@H](CO)[C@@H](O)[C@H]2O)c1N (stereo partly specified),inactive,
CC(C)=CCC[C@](C)(O[C@@H]1O[C@H](CO[C@@H]2O[C@H](CO)[C@@H](O)[C@H](O)[C@H]2O)[C@@H](O)[C@H](O)[C@H]1O)C1CC[C@]2(C)[C@@H]1[C@H](O)CC1[C@@]3(C)CC[C@H](O[C@@H]4O[C@H](CO)[C@@H](O)[C@H](O)[C@H]4O[C@@H]4O[C@H](CO)[C@@H](O)[C@H](O)[C@H]4O)C(C)(C)[C@@H]3CC[C@]12C (stereo partly specified),,64.5% [at 9.25 µM] (inactive)
C=CC1(C)C=C2C(=O)OC(=O)C3=C(CCCC3(C)C)C2(O)CC1 (stereo unspecified),inactive,
CCC(CC)n1ccc2c(C(=O)NCc3c(C)cc(C)[nH]c3=O)cc(C#N)cc21,inactive,
CC(=O)SC[C@@H](Cc1ccccc1)C(=O)NCC(=O)OCc1ccccc1,inactive,
C/C(=C\CO)CC/C=C(\C)C(=O)O[C@@H]1O[C@H](CO)[C@@H](O)[C@H](O)[C@H]1O,inactive,
CCCC(=O)C1CCN(c2ncnc3c2CN(C(=O)c2ccc(-c4ccccc4)cc2)CC3)CC1,16.4 µM (active),
C=C1C[C@]23C[C@H]1CC[C@H]2[C@]1(C)CCC[C@@](C)(C(=O)O)[C@H]1[C@@H]3C(=O)O,inactive,
C/C(=C\CC[C@@H](C)[C@H]1CC(O)[C@@]2(C)C3CC[C@H]4C(C)(C)[C@@H](OC5OCC(O)C(O)C5OC5OC(CO)C(O)C(O)C5O)CC[C@@]45C[C@@]35CC(O)[C@]12C)C(=O)O (stereo partly specified),inactive,
COC(=O)CC1(O)C(=O)Nc2ccccc21 (stereo unspecified),inactive,
Cc1ccc(C)c(NC(=O)CNS(=O)(=O)c2ccc3[nH]c(=O)oc3c2)c1,inactive,
CC(=O)O[C@@](C)(C(=O)/C=C/C(C)(C)O)[C@H]1[C@H](O)C[C@@]2(C)[C@@H]3CC=C4[C@@H](C=C(O)C(=O)C4(C)C)[C@]3(C)C(=O)C[C@]12C,0.317 µM (active),
CCn1cc(NC(=S)Nc2cc(Cl)ccc2OC)c(C(N)=O)n1,inactive,
CC(C)(O)/C=C/C1=CC(=O)[C@@](C)(O)C[C@H]1O,inactive,
CCCN(CCC)C(=O)C1=Cc2ccc(-c3ccc(C(=O)N4CCCC4)cc3)cc2N=C(N)C1,8.33 µM (active),

Compound,Potency,viability (% of control)
CNC12CC3C[C@@](C)(C1)C[C@](C)(C3)C2,inactive,
CC/C(C)=C/C(=O)OC1C(OC2(C)CCC3C(C4C(C)CCC42)C3(C)C)OC(C)C(O)C1O (stereo unspecified),8.93 µM (active),
C=C1C(=O)OC2/C=C(\C)CC/C=C(\C=O)C(OC)C(OC(=O)C(C)CC)C12 (stereo unspecified),3.21 µM (active),
C[C@@H]1COCCN1c1cc(C2(S(C)(=O)=O)CC2)nc(-c2cccc3[nH]ccc23)n1,0.58 µM (active),
CC(CO[C@@H]1O[C@H](COC(=O)/C=C/c2ccc(O)c(O)c2)[C@@H](O)[C@H](O)[C@H]1O)C1(O)COC(=O)C1 (stereo partly specified),inactive,
CC(C)C(NC(=O)c1ccc2ccccc2n1)C(=O)NC(CC(=O)O)C(=O)COc1c(F)cccc1F (stereo unspecified),inactive,
CC1=C2CC3C(CCC3(C)O)C(C)(O)CC2OC1=O (stereo unspecified),inactive,
C[C@@H]1O[C@@H](OC[C@H]2O[C@@H](OCC3CCC4CC3C4(C)C)[C@H](O)[C@@H](O)[C@@H]2O)[C@H](O)[C@H](O)[C@H]1O (stereo partly specified),inactive,
CCCCCOC(=O)Nc1nc(=O)n(C2O[C@H](C)[C@@H](O)[C@H]2O)cc1F (stereo partly specified),inactive,
CC(=O)O[C@@H]1[C@H]2[C@@H](OC(=O)c3ccccc3)[C@@H](C)C[C@]2(O)[C@H](OC(C)=O)[C@@]2(C)[C@@H]3CC(C)(C)C(=O)[C@]3(OC(C)=O)C[C@@]12C,inactive,
CC1(C)CCC(C)(C)c2cc3c(cc21)Sc1ccccc1N=C3c1ccc(C(=O)O)cc1,inactive,
C[C@@H]1O[C@@H](OC(=O)Cc2ccccc2)[C@H](O)[C@H](O)[C@H]1O,inactive,
NC(=O)c1ccc(F)c2c1C[C@@H](N(C1CCC1)C1CCC1)CO2,inactive,
C=C1[C@@H]2CC[C@@H]3[C@@](CCC4C(C(=O)O)(C(=O)O)C[C@@H](O[C@@H]5O[C@H](CO)[C@@H](O)[C@H](O)[C@H]5OC(=O)CC(C)C)C[C@]43C)(C2)[C@H]1O (stereo partly specified),inactive,
COc1ccc(N2CCN(CCCNC(=O)Cn3c(=O)c4cccn4c4c(C)ccnc43)CC2)cc1,inactive,
